{"source": "PubChem BioAssay (NCATS)", "note": "Values joined by “and” are separate entries in the source; they are usually repeats but may differ in a detail not shown here. Equal values may be shown once. Inconclusive results are not listed. Values without a mark were called inactive. Active and inactive are the calls of the source. The call rests on the fitted dose curve; in most records, active means well fitted activation curve with a large enough effect; inconclusive means small, poorly fitted or top-dose-only effect; inactive means no such curve, though single readings can be large or run the other way. Potency means the concentration at half of the fitted maximal effect."}
{"target": "Cellular tumor antigen p53 (Homo sapiens) (UniProt P04637)", "sequence (P04637 whole entry, looked up)": "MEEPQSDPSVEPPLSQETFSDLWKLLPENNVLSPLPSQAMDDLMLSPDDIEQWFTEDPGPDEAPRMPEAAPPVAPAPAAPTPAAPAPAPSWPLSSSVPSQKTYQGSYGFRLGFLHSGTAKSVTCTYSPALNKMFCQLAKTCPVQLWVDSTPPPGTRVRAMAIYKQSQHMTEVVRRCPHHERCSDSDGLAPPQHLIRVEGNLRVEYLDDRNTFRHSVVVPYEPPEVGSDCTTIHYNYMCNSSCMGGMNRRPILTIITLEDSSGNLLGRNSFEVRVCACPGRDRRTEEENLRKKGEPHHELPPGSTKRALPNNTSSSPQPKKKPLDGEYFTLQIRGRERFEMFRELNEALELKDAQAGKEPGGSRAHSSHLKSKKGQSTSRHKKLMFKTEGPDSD", "assay": "Primary qHTS for small molecule compounds that upregulate eGFP-tagged delta133p53alpha (in N-terminal) cells. (AID 2060322); further: nearly all actives have a fitted effect of over 75% in size;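 on activation: series mostly up to about 56 µM; 0% = DMSO vehicle and 100% = reference activator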", "conditions": "NCI-H358 eGFP-delta133p53alpha fluorescence, 24 h; activation: hits give high values", "method_in_brief": "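NCI-H358 cells pre-induced 24 h with 10 ng/ml doxycycline to express N-terminal eGFP-delta133p53alpha, then dosed 24 h at 37C without doxycycline; fixed, Hoechst-stained, GFP intensity by laser scanning cytometry, normalized to DMSO (0%) and 57.5 uM 5-azacytidine (100%).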"}
{"smiles": "O=C1c2c(O)cccc2Cc2cccc(O)c21", "activation": "-24.3%"}
{"smiles": "CC[C@H](c1ccc(O)cc1)[C@@H](CC)c1ccc(O)cc1", "Potency": "12.3 µM (active)"}
{"smiles": "Cc1cc(=O)oc2cc(O[C@@H]3SC[C@@H](O)[C@H](O)[C@H]3O)ccc12", "activation": "23.2%"}
{"smiles": "CO[C@@H]1[C@@H](OC)[C@H](C)[C@@](O)(CC(=O)O)O[C@H]1[C@H](C)[C@H]1O[C@@]2(CC[C@@](C)([C@H]3CC[C@@](C)([C@@H]4O[C@@H]([C@H]5O[C@](C)(O)[C@H](C)C[C@@H]5C)C[C@@H]4OC4C[C@H](OC)[C@@H](OC)[C@H](C)O4)O3)O2)C[C@H](O)[C@H]1C", "note": "(some centres not stated)", "Potency": "8.71 µM (active)"}
{"smiles": "COc1cc(O)cc(O)c1", "activation": "-1.67%"}
{"smiles": "CC(=O)OCC[N+](C)(C)C", "activation": "15.3%"}
{"smiles": "CCn1cc(C(=O)O)c(=O)c2cnc(N3CCCC3)nc21", "activation": "3.95%"}
{"smiles": "Oc1c(Cl)cc(Cl)c(Cl)c1Cc1c(O)c(Cl)cc(Cl)c1Cl", "activation": "19.8%"}
{"smiles": "CCC(Cc1c(I)cc(I)c(N)c1I)C(=O)O", "note": "(configuration not stated)", "activation": "29.9%"}
{"smiles": "Cc1ncc(CSSCc2cnc(C)c(O)c2CO)c(CO)c1O", "activation": "-22%"}
{"smiles": "CC[C@]1(O)C[C@@H]2CN(CCc3c([nH]c4ccccc34)[C@@](C(=O)OC)(c3cc4c(cc3OC)N(C=O)[C@@H]3C45CCN4CC=C[C@](CC)([C@H]45)[C@@H](OC(C)=O)[C@]3(O)C(=O)OC)C2)C1", "note": "(some centres not stated)", "activation": "-1.44%"}
{"smiles": "CCN(C)C(=O)Oc1cccc([C@H](C)N(C)C)c1", "activation": "6.21% and 13.7%"}
